The record followed here is the supplement of paper PMC6555819.

What all share (assay): PBM binding z-score (relative to random genomic background probes); higher = stronger binding; sequences stand for … in GC…GCGATTGACAGCGTAGAATGAAGG
Test [1] deals with RARb homodimer (NR concentration 270 nM). The essentials: (§1)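 On custom Agilent 4×180K arrays, double-stranded probes with 34-nt variable regions carried direct-repeat seeds, single-nucleotide variants, half-site ablations or random human genomic background. Ligand-free nuclear receptor dimers were applied for 1 h, and binding was read with antibodies against each partner (one per run). Binding z-scores come from regression-normalized fluorescence, with the random background probes as reference.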

Test [2] deals with RARg:RXRa (NR concentration 270 nM, RXRa partner concentration 90 nM). The essentials:
as §1

Test [3] has as its system RARg homodimer (NR concentration 270 nM). An outline of the steps:
as §1

Test [4] deals with RXRa DBDmut IVT, anti-RXR (DBD mutation: RXRa K156A/R161A, NR concentration 90 nM). An outline of the steps:
as §1

The test system of test [5] is RXRa homodimer (NR concentration 180 nM). An outline of the steps: as §1
Test [6] has as its system THRa:RXRa (NR concentration 90 nM, RXRa partner concentration 90 nM). An outline of the steps:
as §1

Test [7] deals with THRa homodimer (NR concentration 90 nM). The essentials: as §1
Test [8] has as its system VDR homodimer (NR concentration 270 nM). An outline of the steps:
as §1

TCTGCAAGGTCAGTTGGTCAGCTAACGAGCTGCC: the PBM binding z-score in test [1] came out at 3.59; in test [2], 4.63; in test [3], 5.16; in test [4], 2.42; in test [5] it was 2.78; in test [6], 3.02. For the same sequence, the PBM binding z-score in test [7] was found to be 0.921; in test [8], 1.12.

Consider TCGAGTAGGTTACCAAAGGGGCATTCAGCTTTCT, for which the PBM binding z-score worked out at 1.34 in test [1]; 2.2 in test [2]; 0.617 in test [3]; 0.44 in test [4]; 0.779 in test [5]; 0.46 in test [6]. For the same sequence, the PBM binding z-score in test [7] is -0.71; in test [8], 0.0103.

Regarding CCAGACAGGTGAGAGGTAACTCAGTCTGGTACGC, the PBM binding z-score in test [1] was 0.491; in test [2], 0.564; in test [3], 0.526; in test [4], -0.348; in test [5], 0.784; in test [6], 0.574. The PBM binding z-score in test [7] is -0.109; in test [8] it was -0.514.

Regarding TCATATAGATAAATGCTAGGTGAAAGTCCGATCT, the PBM binding z-score in test [1] is 0.00895; in test [2], 0.12; in test [3], 0.317; in test [4], 1.66; in test [5], 0.786; in test [6], 0.626. Moreover, the figures for the PBM binding z-score in test [7] and in test [8] were 0.378 and 0.203, respectively.

Regarding TATACAGGGTCAAAGGCCAGATTACGAATGTCGA, the PBM binding z-score in test [1] worked out at 3.49; in test [2], 5.72; in test [3] it was 4.99; in test [4], 3.29; in test [5], 6.99; in test [6], 3.6. Further, the PBM binding z-score in test [7] was 0.972; in test [8], 2.54.

On to GCTAATTGGTCAGTAAAAGGTCACACACCGGTCG, for which the PBM binding z-score in test [1] worked out at 5.34; in test [2], 5.37; in test [3] it was 4.52; in test [4], 0.816; in test [5] it was 5.27; in test [6] it was 3.88. The PBM binding z-score in test [7] amounted to 2.1; in test [8] it was 2.14.

With TCATATAGGTAATTCAGGTGAAAGTCGGCATCTA, the PBM binding z-score in test [1] is 0.654; in test [2] it was 0.323; in test [3] it was 0.241; in test [4], 1.73; in test [5], 0.923; in test [6], 2.52. For the same sequence, the results for the PBM binding z-score in test [7] and in test [8] were 1.8 and 0.399, respectively.
